In all, about 310,000 compounds went through this assay and about 2,200 (0.71%) showed an effect of 50% or more. Effects have a minus sign here. The sample holds strong results, similar compounds and a random draw of the others, so the mix is not that of the screen.

For this assay, the target named is human ether-à-go-go-related gene (hERG) potassium channel (human, UniProt Q12809). The assay can be described thus: primary screen, population patch clamp on CHO cells stably expressing hERG; higher = less effect of the substance.
Sequence of human ether-à-go-go-related gene (hERG) potassium channel (Q12809 whole entry, looked up): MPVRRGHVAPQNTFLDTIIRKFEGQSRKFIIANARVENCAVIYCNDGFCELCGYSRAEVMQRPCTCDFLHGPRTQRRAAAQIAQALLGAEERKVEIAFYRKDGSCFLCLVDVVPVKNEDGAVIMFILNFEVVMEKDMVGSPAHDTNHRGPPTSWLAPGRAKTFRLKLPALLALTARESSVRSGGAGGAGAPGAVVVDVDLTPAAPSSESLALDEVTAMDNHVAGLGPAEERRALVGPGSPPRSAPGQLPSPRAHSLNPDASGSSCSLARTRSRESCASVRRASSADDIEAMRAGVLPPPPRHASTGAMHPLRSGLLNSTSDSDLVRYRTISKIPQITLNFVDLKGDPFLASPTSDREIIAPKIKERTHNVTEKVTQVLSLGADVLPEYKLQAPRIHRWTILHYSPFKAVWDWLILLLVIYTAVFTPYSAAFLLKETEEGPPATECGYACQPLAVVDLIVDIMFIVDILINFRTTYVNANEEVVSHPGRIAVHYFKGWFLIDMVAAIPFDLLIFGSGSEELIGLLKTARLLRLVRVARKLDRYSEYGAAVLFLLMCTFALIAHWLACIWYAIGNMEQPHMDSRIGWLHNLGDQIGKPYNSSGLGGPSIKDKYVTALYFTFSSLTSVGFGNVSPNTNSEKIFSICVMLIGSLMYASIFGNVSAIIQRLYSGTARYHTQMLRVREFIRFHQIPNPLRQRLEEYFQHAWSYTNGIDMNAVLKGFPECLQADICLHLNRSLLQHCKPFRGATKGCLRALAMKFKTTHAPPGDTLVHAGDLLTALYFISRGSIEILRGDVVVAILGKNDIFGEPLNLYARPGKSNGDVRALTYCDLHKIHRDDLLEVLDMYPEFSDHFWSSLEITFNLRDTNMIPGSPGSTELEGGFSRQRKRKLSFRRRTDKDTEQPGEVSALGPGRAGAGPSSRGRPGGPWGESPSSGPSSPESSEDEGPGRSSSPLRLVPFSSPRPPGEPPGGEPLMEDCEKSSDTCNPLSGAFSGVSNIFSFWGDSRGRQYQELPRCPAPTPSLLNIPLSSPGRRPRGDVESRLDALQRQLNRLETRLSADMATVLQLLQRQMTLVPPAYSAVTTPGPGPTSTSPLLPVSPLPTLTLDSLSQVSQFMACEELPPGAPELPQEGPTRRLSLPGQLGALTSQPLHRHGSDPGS
As to `CCOC(=O)c1sc2ncnc(N3CCN(CC)CC3)c2c1C`, the “hERG current change (%, negative = inhibition) at 1uM” value was -9.54%.
`CCN1CCN(c2ccc(NC(=O)c3ccc(F)cc3)cc2Cl)CC1`: the “hERG current change (%, negative = inhibition) at 1uM” value was -66.8%.
Then `Cc1cccc(NS(=O)(=O)c2cccs2)n1`, with 17.6%.
Then `CCOC(=O)C1(Cc2ccccc2)CCN(Cc2cn[nH]c2-c2ccccc2)CC1`, with 1.58%; and `Cc1ccc(NC(=O)CSc2nnc(Cn3cnc4ccccc43)o2)c(C)c1`, with 20.5%.
Next, `Cc1nnc(NC(=O)c2c(F)c(F)c(F)c(F)c2F)s1`: 15.5%.
For `CN1C2CCC1CC(N(CCc1ccccc1)C(=O)c1ccc(Cl)cc1)C2.Cl` (stereo not shown), the “hERG current change (%, negative = inhibition) at 1uM” value is -78.8%.
Next, `CC1(C)CC(=O)C(C=NCCN2CCN(CC(=O)Nc3ccc(Cl)cc3)CC2)=C(O)C1`: 2.52%.
Next, `O=C(c1cc(-c2ccncc2)nc2ccccc12)N1CCN(c2ccccn2)CC1`: -64%.
Then `O=C(NNC(=S)Nc1ccccc1)c1ccc(O)cc1`, with 15.2%; and `CCOc1cc(/C=N/NC(=O)c2cccnc2)ccc1O`, with 7.47%; and `C/C(=N\N=C(c1ccccc1)c1ccccc1)c1ccco1`, with 5.46%.
For `CC(C)Cn1cnc2c(c(-c3ccccc3)c(-c3ccccc3)n2Cc2ccco2)c1=N`, the “hERG current change (%, negative = inhibition) at 1uM” value is -26.2%.
Next, `O=C(c1ccc(-c2ccc([N+](=O)[O-])cc2)o1)N1CCCCCCC1`: -6.48%; `N=c1c2c(-c3ccccc3)c(-c3ccccc3)n(Cc3ccco3)c2ncn1CCCN1CCOCC1`: -91.3%; `Cl.c1ccc2c(c1)N1CCN=C1N2CCN1CCCCC1`: 3.76%.
For the compound `Cc1ccc(Cl)c(OCC(=O)NC2CCN(Cc3ccccc3)CC2)c1`, the “hERG current change (%, negative = inhibition) at 1uM” value was -93.9%.
For the compound `CC(C)N(C(=O)/C=C/c1cccc([N+](=O)[O-])c1)C(C)C`, the “hERG current change (%, negative = inhibition) at 1uM” value was 7.97%.
Then `CC(=O)NC1CC2CCCC(C1)N2Cc1ccc(C)cc1` (stereo not shown), with -10.4%; and `C[N+]1=C(/C=C/Nc2ccccc2)C(C)(C)c2ccccc21.[O-][Cl+3]([O-])([O-])[O-]`, with -62.8%; and `Cc1nc2cc3nc(C)sc3cc2s1`, with 3.19%.
Next, `O=C(Nc1ccnn1C1CCN(Cc2ccc(OC(F)F)cc2)CC1)C1CCCC1`: -81.5%; `CC(C(O)c1ccc(O)cc1)N1CCC(Cc2ccccc2)CC1.O.O=C(O)C(O)C(O)C(=O)O` (stereo not shown): -37.8%.
Consider `O=C(c1ccccc1F)N1CCN(c2ccc([N+](=O)[O-])c3cccnc23)CC1`, for which the “hERG current change (%, negative = inhibition) at 1uM” value is given as -13.2%.
Then `BrCC1C[n+]2c(SCc3ccccc3)nc3sc4c(c3c2O1)CCCC4.[Br-]` (stereo not shown), with 10.3%.
As to `CCOC(=O)C1(Cc2cccc(OC)c2)CCN(Cc2cccn2-c2ccccn2)CC1`, the “hERG current change (%, negative = inhibition) at 1uM” value is reported as -79.4%.
Consider `CNC(=O)NC(=O)CSc1nnc(C(F)(F)F)n1C`, for which the “hERG current change (%, negative = inhibition) at 1uM” value came out at 8.32%.
Regarding `COCCn1c(SCC(=O)c2c(N)n(C3CC3)c(=O)[nH]c2=O)nnc1-c1ccc(Cl)cc1`, the “hERG current change (%, negative = inhibition) at 1uM” value worked out at 13.5%.
Then `CCOCCN1CCN(c2c(CC)c(C)nc3cc(-c4cc(OC)cc(OC)c4)nn23)CC1`, with -14%; and `O=C(Cn1ccc(NC(=O)OCc2ccccc2)nc1=O)NCCCN1CCCC1=O`, with 7.66%; and `C#CC(CO)N(CCN(Cc1ccccc1)C(C#C)CO)Cc1ccccc1` (stereo not shown), with 9.58%.
Next, `O=C1NN=COc2ccccc21`: 4.08%.
Consider `Cc1cc2c(=O)n(Cc3ccco3)c(SCC(=O)NCc3ccco3)nc2s1`, for which the “hERG current change (%, negative = inhibition) at 1uM” value stood at -0.915%.
Next, `COc1ccc(CCN(Cc2cc3ccc(C)cc3[nH]c2=O)C(C)=O)cc1OC`: -26.6%; `CN(C)CCNC(=O)/C(=C/c1ccc(-c2ccc(Cl)cc2Cl)o1)NC(=O)c1ccccc1`: -7.71%; `CCc1[nH]nc2c1C1(C(=O)N(Cc3ccccc3)c3ccccc31)C(C#N)=C(N)O2` (stereo not shown): 15.5%.
As for `CCOc1ccc(C2=CSC3=NCCN23)cc1[N+](=O)[O-]`, the “hERG current change (%, negative = inhibition) at 1uM” value is -61%.
Next, `CC[n+]1c(/C=C/C=C/c2ccc(N(C)C)cc2)sc2ccccc21.[O-][Cl+3]([O-])([O-])[O-]`: -29%.
For `Cc1nc(COc2ccc(C(=O)NCc3ccccc3CN3CCCCC3)cc2)cs1`, the “hERG current change (%, negative = inhibition) at 1uM” value is given as -10.6%.
Then `COc1ccc(/C=C2\CCCC3C2=NN(C(=O)CSc2ncn[nH]2)C3c2ccc(OC)cc2)cc1` (stereo not shown), with 16.5%; and `O=C(N/C(=C\c1ccc([N+](=O)[O-])cc1)C(=O)N1CCCCC1)c1ccccc1`, with -73.2%.
Next, `OCCC1CN(Cc2cc(F)ccc2-n2cccn2)CCN1Cc1ccc(F)cc1` (stereo not shown): -36.9%.
For `COc1cc(/C=C2\C(=N)N3N=CSC3=NC2=O)ccc1OS(=O)(=O)c1ccccc1`, the “hERG current change (%, negative = inhibition) at 1uM” value was found to be 6.08%.
Next, `O=C(CSc1ccc(-c2ccccc2)nn1)Nc1ccc2c(c1)OCCO2`: 8.92%; `CCN(CC)S(=O)(=O)c1cc(C(=O)Nc2cccnc2)ccc1Cl`: -40.3%.
Next, `CCCCCCCn1c2c(c(=N)c3ccccc31)CCC2.I`: -89.6%.

These data come from article PMC4336329 (PLoS ONE, 2015).
